The text below walks through data of PubChem BioAssay AID1259415 (National Center for Advancing Translational Sciences (NCATS), 2018).

Structures are written as SMILES. Among all 410,000 compounds or so, about 18,000 (4.4%) were called active. About 7% were inconclusive and are not listed. The list comes from a sample in which actives are over-represented; it also holds similar structures and randomly drawn compounds. A number with no mark means an inactive call. Cut-off read from the data, not from the text of the source: active = activity change below about -60%; inconclusive = no clear call, values can overlap the other calls; inactive = above about -39%.
% is set by controls: 0 for no effect and ±100 for the full control effect.

This experiment in a line: qHTS Assay for inhibitors of the human cytomegalovirus (HCMV). As to conditions: HFF cells, HCMV-luciferase reporter, 72 h; at 57.5 µM; active compounds read low. The method, boiled down:
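Luciferase read-out from HCMV-luciferase-infected HFFs (MOI 1 PFU/cell) 72 h post infection at 37C; compounds added after 16 h cell attachment; activity normalized between buffer-only basal and Salinomycin (10uM) inhibitor controls.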
For `Cc1nn(C(C)C(=O)NCCC2=CCCCC2)c(=O)c2nn(-c3ccccc3)c(C)c12` (stereo not given), the activity change, negative = inhibition was -28.7%.
As to `COc1ccc(NS(=O)(=O)c2ccc(N3CCOCC3)c(NC(=O)c3ccccc3Br)c2)cc1`, the activity change, negative = inhibition was 0%.
`Cc1cc(NC(=O)COn2nnc3ccccc32)no1`: the activity change, negative = inhibition is 29.8%.
With `Cc1ccc(C)c(S(=O)(=O)n2nc(C)c(S(=O)(=O)N3CCC(C)CC3)c2C)c1`, the activity change, negative = inhibition is -3.95%.
Regarding `COC(=O)c1ccc(S(=O)(=O)c2ccc(C(=O)OC)s2)s1`, the activity change, negative = inhibition was 23.7%.
Regarding `CC(=O)C(C)n1cnc2scc(-c3ccc(C)cc3)c2c1=O` (stereo not given), the activity change, negative = inhibition was -61% (active).
Take `CC(C)(C)OC(=O)N1CCC(c2c(C(=O)NCc3ccccn3)cnn2-c2ccc(F)cc2)CC1`: the activity change, negative = inhibition was 14.7%.
`CCCn1c(C(C)Nc2nc(-c3ccc(C)cc3)cs2)nc2cc(Cl)c(N3CCCCC3)cc21` (stereo not given): the activity change, negative = inhibition is 2.56%.
For the compound `Cc1cc(NC(=O)C(C)SCC(=O)Nc2ccccc2N2CCCCC2)no1` (stereo not given), the activity change, negative = inhibition is -18.8%.
For `O=C(N/N=C/c1ccc(Br)o1)c1cncc(Br)c1`, the activity change, negative = inhibition was -102% (active).
As to `COc1ccc(N=CN2c3ccccc3-n3cccc3C2CCc2ccccc2)cc1` (stereo not given), the activity change, negative = inhibition was 29.9%.
As for `CCCNC(=O)C(CC)n1nc(CC)n2c(cc3oc(C)cc32)c1=O` (stereo not given), the activity change, negative = inhibition was -16.8%.
The figure for `Cc1ccc(C)c(CN2C(=O)c3ccccc3S(=O)c3ccc(C(=O)N4CCOCC4)cc32)c1` (stereo not given) is 9.82%.
Turning to `CCOc1ccccc1N1CCN(C(=O)c2ccc3[nH]c(C)c(C)c3c2)CC1`, the activity change, negative = inhibition was -4.04%.
As for `CSc1ncccc1C(=O)NCC(c1ccco1)N1CCCCC1` (stereo not given), the activity change, negative = inhibition was -4.3%.
As for `CCCS(=O)(=O)c1c(Nc2ccccc2C)sc(C(=O)c2ccccc2)c1N`, the activity change, negative = inhibition is 16.8%.
For `C/C(=C/c1ccccc1)C(=O)N1CCN(c2ccccc2)CC1`, the activity change, negative = inhibition is -16.3%.
Turning to `CCOc1ccc(-c2cc3nc(C4CCN(C(=O)OC(C)(C)C)CC4)c(C(=O)Nc4cccc(CC)c4)cn3n2)cc1`, the activity change, negative = inhibition is -18.2%.
Take `COc1ccccc1CNC(=O)C(=O)NCC(c1ccco1)S(=O)(=O)c1ccc(F)cc1` (stereo not given): the activity change, negative = inhibition was -13.4%.
As to `Cc1cc(C(=O)CCl)c(C)n1CC1COc2ccccc2O1` (stereo not given), the activity change, negative = inhibition was -96.1% (active).
For `CCc1ccccc1NC(=O)CN(C)C(=O)COc1ccc(C)nc1[N+](=O)[O-]`, the activity change, negative = inhibition is -24.2%.
Consider `CC(C)(C)c1ccc(C(=O)NCC(c2ccco2)S(=O)(=O)c2ccc(F)cc2)cc1` (stereo not given), for which the activity change, negative = inhibition is -16.6%.
Consider `C/C(N)=C(/C#N)C(=O)COC(=O)C1CCN(C(=O)c2ccc(Cl)cc2)CC1`, for which the activity change, negative = inhibition was -65.3% (active).
Take `O=C(N/N=C/c1cccc2cccnc12)[C@H]1C[C@@H]1c1ccccc1`: the activity change, negative = inhibition was 20.4%.
With `CCOc1ccccc1C(=O)NCC(c1ccc(N(C)C)cc1)N1CCCC1` (stereo not given), the activity change, negative = inhibition is -6.83%.
Turning to `CC1=NN(C(=O)c2ccc(Br)cc2)C(O)(c2ccccc2)C1` (stereo not given), the activity change, negative = inhibition is -17.6%.
On to `CCC(C)Nc1oc(-c2ccc(COc3ccc(Cl)cc3)o2)nc1C#N` (stereo not given), for which the activity change, negative = inhibition is -28.6%.
The figure for `CCOc1ccc(NS(=O)(=O)c2ccc(N)cc2)nn1` is -10.2%; for `Cc1ccc(OCCSc2nc3ccc(NC(=O)COc4ccc(C)cc4)cc3s2)cc1` it is 7.69%.
Consider `CN(Cc1ccccc1)c1ccc(-c2nc(-c3ccccc3)no2)cc1[N+](=O)[O-]`, for which the activity change, negative = inhibition is 22.8%.
As for `Fc1ccccc1Oc1ncnc2c1oc1ccccc12`, the activity change, negative = inhibition was -3.15%.
With `Cc1ccccc1NC(=O)C1CCCN(C(=O)NCc2ccccc2)C1` (stereo not given), the activity change, negative = inhibition is -18.4%.
On to `CCOC(=O)c1ccc(NC(=S)N2CCN(c3ccccn3)CC2)cc1`, for which the activity change, negative = inhibition is 0.324%.
As for `CN=c1scc(-c2cc(OC)ccc2OC)n1/N=C/c1c(C)[nH]c2ccccc12`, the activity change, negative = inhibition is -85.5% (active).
The figure for `Cc1cccc(Cn2cccc(C(=O)Nc3ccc4c(c3)OCCO4)c2=O)c1` is -12.1%.
Regarding `CCCN(CCC)C(=O)C(Cc1ccccc1)NS(=O)(=O)c1ccc2c(c1)c(=O)n(C)c(=O)n2C` (stereo not given), the activity change, negative = inhibition is 1.57%.
In the case of `Cc1cc(=O)oc2cc(OC(C)C(=O)Nc3ccc(N4CCOCC4)cc3)ccc12` (stereo not given), the activity change, negative = inhibition is 5.98%.
With `CCOc1ccccc1NC(=O)CN1CCN(S(=O)(=O)c2ccc(Br)cc2)CC1`, the activity change, negative = inhibition is -1.48%.
In the case of `CN(CC(=O)NCc1ccc(Cl)cc1)S(=O)(=O)c1cccs1`, the activity change, negative = inhibition was -18.2%.
Consider `Cc1cc(=O)oc2cc(OCC3CC(c4ccccc4Cl)=NO3)ccc12` (stereo not given), for which the activity change, negative = inhibition was -90.9% (active).
The figure for `O=C(N/C(=C\c1ccc(O)cc1)C(=O)N1CCCCC1)c1ccccc1` is -16.2%; for `COc1cc(/C=C/C(=O)N2CCc3ccccc3C2)cc(OC)c1OC` it is 84.9%.
Consider `COc1ccc(NC(=O)CSC2=Nc3ccccc3C3=NC(CC(=O)NCc4ccccc4OC)C(=O)N23)cc1Cl` (stereo not given), for which the activity change, negative = inhibition was 17.7%.
In the case of `CC(=O)c1c(C)n(S(=O)(=O)c2ccc(Cl)cc2)c2ccc(NS(=O)(=O)c3ccc(Cl)cc3)cc12`, the activity change, negative = inhibition was 1.89%.
Regarding `Cc1[nH]c(C)c(S(=O)(=O)N2CCN(c3cccc(C(F)(F)F)c3)CC2)c1C(=O)N1CCCCC1`, the activity change, negative = inhibition is -80.2% (active).
Take `COc1ccc(S(=O)(=O)NNC(=O)Nc2ccc(C)cc2)c(OC)c1`: the activity change, negative = inhibition is -7.23%.
In the case of `COc1cccc(C(=O)Nc2ccc3oc(-c4ccc5ccccc5c4)nc3c2)c1`, the activity change, negative = inhibition was 12.9%.
For the compound `O=C(O)CN1c2cccc3cccc(c23)S1(=O)=O`, the activity change, negative = inhibition is 24.9%.
With `COC(=O)c1ccc(COc2ccc(C#N)cc2)o1`, the activity change, negative = inhibition was -13.9%.
Turning to `O=C(CCN1CCCO1)N1CCCC(N2CCN(c3cccc(C(F)(F)F)c3)CC2)C1` (stereo not given), the activity change, negative = inhibition was 69.3%.
The figure for `COC(=O)c1cc(NC(=O)CCc2c(C)nc3c4c(C)cc(C)nc4nn3c2C)cc(C(=O)OC)c1` is 8.7%; for `CN1CCC(CN)(N2CCN(c3ccccc3)CC2)CC1` it is -78.1% (active).
`O=C(NN=CC=Cc1ccccc1)C(O)C(O)C(=O)NN=CC=Cc1ccccc1` (stereo not given): the activity change, negative = inhibition was -99% (active).
As to `CCOc1cc(/C=C(/C#N)c2ccc(Cl)cc2)cc(Cl)c1OCC(=O)O`, the activity change, negative = inhibition was -79.4% (active).
Regarding `CCc1nc2cccnc2n1-c1ccc(C(=O)O)cc1`, the activity change, negative = inhibition was -6.51%.
Turning to `COc1ccc(CCNC(=O)CSCc2ccc(Br)cc2)cc1OC`, the activity change, negative = inhibition is -9.05%.
`CCCCOC(=O)CSc1ncnc2sc3c(c12)CCC(C)C3` (stereo not given): the activity change, negative = inhibition was -8.12%.
`CC(=O)c1ccc(S(=O)(=O)N2CCN(C(=O)/C=C/c3ccc4ccccc4n3)CC2)cc1`: the activity change, negative = inhibition is -94.7% (active).
On to `CCCNC(=O)C1CCN(c2nc3ccc(C)cc3[nH]2)CC1`, for which the activity change, negative = inhibition was 0% (active).
As for `CNC(=O)CN1C(=O)c2cccnc2Sc2ccccc21`, the activity change, negative = inhibition is 16.8%.
As to `CCc1nc2c(cnn2-c2ccc(C)cc2)c(=O)n1-c1ccc(C)cc1`, the activity change, negative = inhibition was -37.2%.
Regarding `CCCn1c2ccccc2c2cnn(CC(=O)N(CC)c3cc(C)ccc3C)c(=O)c21`, the activity change, negative = inhibition was -37.8%.
The figure for `CC(C)=CCCC(C)CN1CCC(n2nccc2NC(=O)c2ccccc2)CC1` (stereo not given) is -18.5%.
In the case of `O=C(CSc1nc2ccccc2nc1Cc1ccccc1)N1CCCCC1`, the activity change, negative = inhibition is -18.6%.
For `CCCC(=O)n1nc(NCc2ccc(OC)cc2)nc1NCc1ccc(OC)cc1`, the activity change, negative = inhibition was -26.6%.
As for `Cc1ccccc1NC(=O)c1ccc(COc2ccc3c(C)cc(=O)oc3c2)cc1`, the activity change, negative = inhibition was 10.2%.
Regarding `NC(=O)c1ccc(NC(=O)COC(=O)c2c3c(nc4ccccc24)/C(=C\c2ccc4c(c2)OCO4)CCC3)cc1`, the activity change, negative = inhibition is -90.6% (active).
As for `CC1(C)CC(N2CCN(C(c3ccccc3)c3ccccc3)CC2)=CC(=[N+]2CCCCC2)C1`, the activity change, negative = inhibition is -98.5% (active).
As for `C=CCOc1c(CNn2cn[nH]c2=S)cccc1OC`, the activity change, negative = inhibition is -4.48%.
On to `O=C(Cn1c(=O)n(CC2CS2)c2ccccc21)N1CCCCC1` (stereo not given), for which the activity change, negative = inhibition was -89.4% (active).
The figure for `CCOc1ccccc1C(=O)Nc1ccc2c(c1)N(C)C(=O)c1ccccc1S2` is 5.48%; for `CCOC(=O)c1ccccc1NC(=O)CCc1c(C)nc2c(c1C)c(=O)n(C)c(=O)n2C` it is 5.18%; for `CCCOC1CCCN(C(=O)c2cc(COc3cncc(Cl)c3)on2)C1` (stereo not given) it is 45.7%.
The figure for `NC1(C#Cc2ccc(F)c(-c3noc4ccccc34)c2)CCCCC1` is -18.5%.
Consider `COc1ccccc1CNC(=O)c1ccc(NC(=O)N2CC(C)Sc3ccccc32)cc1` (stereo not given), for which the activity change, negative = inhibition is -6.59%.
`CC(C)CC1NC(=O)c2cc(Cl)ccc2-n2c1nc1ccccc1c2=O` (stereo not given): the activity change, negative = inhibition is -99.6% (active).
In the case of `Cc1ccccc1NC(=O)Cn1cc(C(=O)c2cccs2)c2ccccc21`, the activity change, negative = inhibition was -22.9%.
Regarding `Cc1ccc(Nc2nnc(-c3ccc(C)c(S(=O)(=O)N4CCCCC4)c3)c3ccccc23)cc1`, the activity change, negative = inhibition was -7.76%.
The figure for `CCOc1ccc(C(CC(=O)O)n2cnnn2)cc1OC` (stereo not given) is -29.4%; for `Cc1ccc2c(c1)N(S(=O)(=O)c1cc(-c3cc(C)no3)ccc1C)CCO2` it is -81.3% (active).
The figure for `CC(C)(C)C(=O)CSc1ccc(S(=O)(=O)N2CCCC2)cn1` is 0%.
Consider `CCc1cccc(-n2nnc(-c3nsc(NC(=O)c4ccc(C)cc4)n3)c2C)c1`, for which the activity change, negative = inhibition was -39.1%.
The figure for `O=C(CCc1nc(CN2CCN(S(=O)(=O)c3ccc(F)cc3)CC2)no1)N1CCCCC1` is -35.8%.
For the compound `CCOc1ccc(CNC(=O)c2cccc(Nc3nc4ccccc4n4nnnc34)c2)cc1OC`, the activity change, negative = inhibition was -17.1%.
As for `Cn1c(-c2sc3cc(C(F)(F)F)cnc3c2-c2ccccc2)n[nH]c1=S`, the activity change, negative = inhibition was 18.8%.
Regarding `CC(=O)c1cccc(-c2cnc3c(NC=O)cc(-c4ccc(N5CCN(C)CC5)cc4)cn23)c1`, the activity change, negative = inhibition is 19.8%.
For the compound `COCC(C)n1c(SCc2ccc(C(=O)OC)o2)nc2ccccc2c1=O` (stereo not given), the activity change, negative = inhibition is -23%.
As for `O=C(NCc1ccncc1)C(=O)NCc1ccco1`, the activity change, negative = inhibition is -17.8%.
With `Cc1ccc(CNC(=O)C2CCCN2C(=O)NCc2ccccc2)cc1` (stereo not given), the activity change, negative = inhibition was 1.11%.
The figure for `CCOCCC(=O)Nc1ccc2c(c1)c(=O)n(C)n2-c1ccc2ccccc2c1` is -74.6% (active).
